“And” between values parts separate entries of the source, which are not always exact repeats. Equal entries are not always repeated. This is part of a sample that, as a whole, favours compounds with a hit. Of some 79,000 tested, about 15% had one in any assay. The source made the active and inactive calls. Cut-off read from the data, not from the text of the source: active = growth inhibition above about 70%; inactive = the rest.
Assays:
[1] = NCI Yeast Anticancer Drug Screen. Data for the rad50 strain (AID 155);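 note: 0% = growth of vehicle-only cultures of the same strain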; conditions: S. cerevisiae rad50 strain growth inhibition; at 50.0 µM; stronger effect = higher value
Outline: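 Cells are treated with compound, grown, and their growth is then scored against vehicle-only cultures of the same repair-deficient yeast strain.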

[2] = NCI Yeast Anticancer Drug Screen. Data for the mec2-1 strain (AID 157); conditions: S. cerevisiae mec2-1 strain, at 50.0 µM, stronger effect = higher value
Outline: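 Strain: mec2-1 (DNA repair/cell cycle alteration). Compound exposure, then growth measured; inhibition expressed relative to vehicle.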

[3] = NCI Yeast Anticancer Drug Screen. Data for the sgs1 mgt1 strain (AID 161);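 note: 0% = growth of cultures given vehicle only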; conditions: S. cerevisiae sgs1 mgt1 strain, at 50.0 µM, stronger effect = higher value
Outline: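 Read-out: growth inhibition vs vehicle controls. Cells: mutant yeast strain deficient in DNA damage repair.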

[4] = NCI Yeast Anticancer Drug Screen. Data for the cln2 rad14 strain (AID 165);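 note: 0% = growth equal to vehicle treated cultures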; conditions: S. cerevisiae cln2 rad14 strain, at 50.0 µM, stronger effect = higher value
Outline: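 Compounds are applied to the cln2 rad14 yeast strain, and growth is then compared with that of vehicle-treated cultures to give inhibition.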

[5] = NCI Yeast Anticancer Drug Screen. Data for the bub3 strain (AID 167); conditions: S. cerevisiae bub3 mutant strain, at 50.0 µM, stronger effect = higher value
Outline: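 Part of a panel of yeast mutants defective in DNA damage repair or cell cycle regulation. Each strain is grown with compound, and inhibition is calculated relative to solvent-treated cultures.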

[6] = NCI Yeast Anticancer Drug Screen. Data for the mlh1 rad18 strain (AID 175); conditions: S. cerevisiae mlh1 rad18 strain growth inhibition; at 50.0 µM; stronger effect = higher value
Outline: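 Read-out is yeast growth inhibition, calculated against vehicle-only controls. The compound was applied to a strain engineered with DNA damage repair alterations.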

Measured: growth inhibition

CC(=O)OCC1OC(n2c(N)c(C#N)c(C)c(C#N)c2=S)C(OC(C)=O)C(OC(C)=O)C1OC(C)=O (stereo unspecified)
inactive: [1] -25.4% and -28% | [2] -13% and -5.75% | [3] -7.1% and -10.7% | [4] -30.7% and -44.5% | [5] 3.55% and -1.5% | [6] -1.85% and -27.7%

C[N+](C)(C)CCOP(=O)(O)OP(=O)([O-])OCC1CCC(n2ccc(N)nc2=O)O1 (stereo unspecified)
inactive: [1] 7.7% and 4.45% | [2] -11.1% and 0.25% | [3] -18.8% and 9.2% | [4] 5.8% and -2.15% | [5] -38.6% and 2.55% | [6] -38.8% and -3.45%

CC(=O)OC1COC(n2cnc3c(=S)nc[nH]c32)C(OC(C)=O)C1OC(C)=O (stereo unspecified)
inactive: [1] 24.2% and -2.35% | [2] -0.1% and -1.6% | [3] 21.3% and -16.4% | [4] 18.4% and -19.2% | [5] 0.7% and 1.65% | [6] 7.35% and -11.9%

CCCCCCC1OCC(CC)C(CCC)O1 (stereo unspecified)
inactive: [1] 24.4% and 2% | [2] 23.6% and 6.9% | [3] 17.1% and -6.05% | [4] -12.2% and -9.7% | [5] 17.2% and 15.2% | [6] 30.4% and -9.4%

Cc1c(C)[n+](=O)c2ccccc2n1[O-]
inactive: [1] 15.9% and 7.2% | [2] -19.1% and -4% | [3] -7.6% and 3.5% | [4] -20.6% and -2.05% | [5] -18.1% and -3.6% | [6] 5.4% and 5.85%

O=C1CC(=P(c2ccccc2)(c2ccccc2)c2ccccc2)C(=O)O1
inactive: [1] 24.1% and -0.65% | [2] 24.5% and -1% | [3] 13.2% and 0% | [4] 14.7% and 9.8% | [5] 10.8% and -4.15% | [6] 12.2% and 5.5%

N=C(N)SCCc1ccccn1
inactive: [1] -30.3% and -8.8% | [2] -27.9% and -24.2% | [3] -35.1% and -28% | [4] -16.1% and -19.4% | [5] -44% and -39.1% | [6] -18.4% and -1.55%

Cc1ccc(S(=O)(=O)Nc2cc(=O)[nH]c3c2CCC3)cc1
inactive: [1] -2.05% and 43.4% | [2] -4.75% and 18.3% | [3] 9.25% and -26.8% | [4] -52% and 0.65% | [5] -18% and 24.2% | [6] -6.2% and 2.9%

C[N+](C)(C)c1ncnc2c1ncn2C1CC(O)C(CO)O1 (stereo unspecified)
inactive: [1] 21.2% and -23.1% | [2] 8.45% and 7% | [3] 15.7% and -2.85% | [4] 3.1% and -6.45% | [5] -33% and 10.6% | [6] 7.55% and 8.6%

COC1OC(CO)C(O)C(O)C1N1C(=O)c2ccccc2C1=O (stereo unspecified)
inactive: [1] 9.35% and -4.5% | [2] -4.15% and 8.4% | [3] 22.6% and -3.85% | [4] 7.95% and -15.8% | [5] 12.2% and 4.45% | [6] 19% and -3.45%

O=C(Oc1ccc(Cl)cc1Cl)Oc1ccc(Cl)cc1Cl
inactive: [1] -16.8% and -3.1% | [2] 11.6% and 10% | [3] -0.9% and -13.1% | [4] -13.1% and -15.7% | [5] 14.2% and 14.9% | [6] -14.5% and 20.6%

CC(=O)OCC1OC(Sc2nc(-c3ccc(C)cc3)c(C#N)c(=O)n2C2OC(COC(C)=O)C(OC(C)=O)C(OC(C)=O)C2OC(C)=O)C(OC(C)=O)C(OC(C)=O)C1OC(C)=O (stereo unspecified)
inactive: [1] 5% and -9.15% | [2] 7.65% and -9.45% | [3] -3.1% and 20.9% | [4] -32% and 10.2% | [5] 7.2% and 20.1% | [6] -7.8% and -34.5%

CC(O)C(O)C(O)C(O)CO (stereo unspecified)
inactive: [1] 17.1% and -19.8% | [2] -8.65% and -14.4% | [3] -15.2% and -4.65% | [4] 14.2% and -28.2% | [5] -18.9% and -5.9% | [6] 0.15% and -4.05%

Nc1nc(N)c(Br)c(=O)[nH]1
inactive: [1] -11.3% and 9% | [2] -36.4% and -24.6% | [3] -11.3% and -38.1% | [4] 12.2% and -83.6% | [5] -10.9% and -13.3% | [6] -6.75% and -21.4%

S=C(S)NCCNC(=S)S.[Cu+2]
inactive: [1] 1.15% and 27.4% | [2] -8.7% and -11.9% | [3] -0.6% and 6.45% | [4] -41.2% and -56.4% | [5] -18.2% and -14.6% | [6] 5.3% and -15.5%

OCC1CCCCO1 (stereo unspecified)
inactive: [1] 0.3% and 1.8% | [2] -13.7% and -6.7% | [3] 2.4% and -24.7% | [4] -1.65% and -37.9% | [5] 7.65% and -10.8% | [6] 3% and -8.4%

From PubChem BioAssay (NCI)
